PMC11062922 (Nature Chemical Biology, 2023)
Like-named read-outs stand apart in the source and are kept apart here.

What was measured:
Q6ZSR9 = Q6ZSR9 (human, UniProt Q6ZSR9); settings: read-out: apparent Kd, n = 1
SIK2 = settings: read-out: apparent Kd, n = 1

Q6ZSR9, sequence (Q6ZSR9 whole entry, looked up): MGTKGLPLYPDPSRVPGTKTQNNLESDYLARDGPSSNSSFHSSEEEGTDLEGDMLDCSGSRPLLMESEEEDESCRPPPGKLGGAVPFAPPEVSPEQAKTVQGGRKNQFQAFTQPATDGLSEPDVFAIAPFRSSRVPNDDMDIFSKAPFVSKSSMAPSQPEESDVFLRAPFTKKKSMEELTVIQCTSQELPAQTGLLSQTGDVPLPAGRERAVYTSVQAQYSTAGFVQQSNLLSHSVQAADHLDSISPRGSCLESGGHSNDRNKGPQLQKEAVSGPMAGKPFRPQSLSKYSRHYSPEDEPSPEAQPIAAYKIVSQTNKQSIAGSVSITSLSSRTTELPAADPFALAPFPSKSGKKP

Lestaurtinib
potency estimated from few doses (Q6ZSR9; compound concentrations:100 nM and 1000 nM (sheet 'Lestaurtinib' of Supplementary Table 1),run:Lestaurtinib_03172_R2,Plate:MR031): 54.5 nM | potency estimated from few doses (Q6ZSR9; compound concentrations:100 nM and 1000 nM (sheet 'Lestaurtinib' of Supplementary Table 1),run:Lestaurtinib_03172_R3,Plate:MR031): 57.5 nM | potency estimated from few doses (Q6ZSR9; compound concentrations:100 nM and 1000 nM (sheet 'Lestaurtinib' of Supplementary Table 1),run:Lestaurtinib_03252_R1,Plate:MR032): 61.3 nM | potency estimated from few doses (Q6ZSR9; compound concentrations:100 nM and 1000 nM (sheet 'Lestaurtinib' of Supplementary Table 1),run:Lestaurtinib_03260_R2,Plate:MR033): 113 nM | potency estimated from few doses (Q6ZSR9; compound concentrations:100 nM and 1000 nM (sheet 'Lestaurtinib' of Supplementary Table 1),run:Lestaurtinib_03260_R3,Plate:MR033): 79.5 nM | potency estimated from few doses (SIK2; compound concentrations:100 nM and 1000 nM (sheet 'Lestaurtinib' of Supplementary Table 1),run:Lestaurtinib_02339_R2,Plate:MR001): 44.6 nM | potency estimated from few doses (SIK2; compound concentrations:100 nM and 1000 nM (sheet 'Lestaurtinib' of Supplementary Table 1),run:Lestaurtinib_02364_R1,Plate:MR002): 53.6 nM | potency estimated from few doses (SIK2; compound concentrations:100 nM and 1000 nM (sheet 'Lestaurtinib' of Supplementary Table 1),run:Lestaurtinib_02367_R1,Plate:MR003): 51.8 nM | potency estimated from few doses (SIK2; compound concentrations:100 nM and 1000 nM (sheet 'Lestaurtinib' of Supplementary Table 1),run:Lestaurtinib_02367_R2,Plate:MR003): 57.3 nM | potency estimated from few doses (SIK2; compound concentrations:100 nM and 1000 nM (sheet 'Lestaurtinib' of Supplementary Table 1),run:Lestaurtinib_02367_R3,Plate:MR003): 51.5 nM | potency estimated from few doses (SIK2; compound concentrations:100 nM and 1000 nM (sheet 'Lestaurtinib' of Supplementary Table 1),run:Lestaurtinib_02381_R1,Plate:MR004): 56.4 nM | potency estimated from few doses (SIK2; compound concentrations:100 nM and 1000 nM (sheet 'Lestaurtinib' of Supplementary Table 1),run:Lestaurtinib_02381_R2,Plate:MR004): 62.4 nM | potency estimated from few doses (SIK2; compound concentrations:100 nM and 1000 nM (sheet 'Lestaurtinib' of Supplementary Table 1),run:Lestaurtinib_02381_R3,Plate:MR004): 30.1 nM | potency estimated from few doses (SIK2; compound concentrations:100 nM and 1000 nM (sheet 'Lestaurtinib' of Supplementary Table 1),run:Lestaurtinib_02407_R1,Plate:MR005): 50.7 nM | potency estimated from few doses (SIK2; compound concentrations:100 nM and 1000 nM (sheet 'Lestaurtinib' of Supplementary Table 1),run:Lestaurtinib_02407_R2,Plate:MR005): 52.5 nM | potency estimated from few doses (SIK2; compound concentrations:100 nM and 1000 nM (sheet 'Lestaurtinib' of Supplementary Table 1),run:Lestaurtinib_02422_R2,Plate:MR006): 9.74 nM | potency estimated from few doses (SIK2; compound concentrations:100 nM and 1000 nM (sheet 'Lestaurtinib' of Supplementary Table 1),run:Lestaurtinib_02422_R3,Plate:MR006): 52.6 nM | potency estimated from few doses (SIK2; compound concentrations:100 nM and 1000 nM (sheet 'Lestaurtinib' of Supplementary Table 1),run:Lestaurtinib_02437_R1,Plate:MR007): 50.6 nM | potency estimated from few doses (SIK2; compound concentrations:100 nM and 1000 nM (sheet 'Lestaurtinib' of Supplementary Table 1),run:Lestaurtinib_02437_R3,Plate:MR007): 7.45 nM | potency estimated from few doses (SIK2; compound concentrations:100 nM and 1000 nM (sheet 'Lestaurtinib' of Supplementary Table 1),run:Lestaurtinib_02438_R2,Plate:MR008): 41.4 nM | potency estimated from few doses (SIK2; compound concentrations:100 nM and 1000 nM (sheet 'Lestaurtinib' of Supplementary Table 1),run:Lestaurtinib_02438_R3,Plate:MR008): 34.7 nM | potency estimated from few doses (SIK2; compound concentrations:100 nM and 1000 nM (sheet 'Lestaurtinib' of Supplementary Table 1),run:Lestaurtinib_02443_R1,Plate:MR009): 49.3 nM | potency estimated from few doses (SIK2; compound concentrations:100 nM and 1000 nM (sheet 'Lestaurtinib' of Supplementary Table 1),run:Lestaurtinib_02443_R2,Plate:MR009): 51 nM | potency estimated from few doses (SIK2; compound concentrations:100 nM and 1000 nM (sheet 'Lestaurtinib' of Supplementary Table 1),run:Lestaurtinib_02443_R3,Plate:MR009): 51.1 nM | potency estimated from few doses (SIK2; compound concentrations:100 nM and 1000 nM (sheet 'Lestaurtinib' of Supplementary Table 1),run:Lestaurtinib_02473_R2,Plate:MR010): 44.2 nM | potency estimated from few doses (SIK2; compound concentrations:100 nM and 1000 nM (sheet 'Lestaurtinib' of Supplementary Table 1),run:Lestaurtinib_02473_R3,Plate:MR010): 30.1 nM | potency estimated from few doses (SIK2; compound concentrations:100 nM and 1000 nM (sheet 'Lestaurtinib' of Supplementary Table 1),run:Lestaurtinib_02482_R2,Plate:MR011): 52.3 nM | potency estimated from few doses (SIK2; compound concentrations:100 nM and 1000 nM (sheet 'Lestaurtinib' of Supplementary Table 1),run:Lestaurtinib_02482_R3,Plate:MR011): 44.9 nM | potency estimated from few doses (SIK2; compound concentrations:100 nM and 1000 nM (sheet 'Lestaurtinib' of Supplementary Table 1),run:Lestaurtinib_02487_R2,Plate:MR012): 47.8 nM | potency estimated from few doses (SIK2; compound concentrations:100 nM and 1000 nM (sheet 'Lestaurtinib' of Supplementary Table 1),run:Lestaurtinib_02487_R3,Plate:MR012): 59.5 nM | potency estimated from few doses (SIK2; compound concentrations:100 nM and 1000 nM (sheet 'Lestaurtinib' of Supplementary Table 1),run:Lestaurtinib_02496_R1,Plate:MR013): 44.2 nM | potency estimated from few doses (SIK2; compound concentrations:100 nM and 1000 nM (sheet 'Lestaurtinib' of Supplementary Table 1),run:Lestaurtinib_02496_R3,Plate:MR013): 40.2 nM | potency estimated from few doses (SIK2; compound concentrations:100 nM and 1000 nM (sheet 'Lestaurtinib' of Supplementary Table 1),run:Lestaurtinib_02566_R2,Plate:MR014): 48.9 nM | potency estimated from few doses (SIK2; compound concentrations:100 nM and 1000 nM (sheet 'Lestaurtinib' of Supplementary Table 1),run:Lestaurtinib_02566_R3,Plate:MR014): 62.6 nM | potency estimated from few doses (SIK2; compound concentrations:100 nM and 1000 nM (sheet 'Lestaurtinib' of Supplementary Table 1),run:Lestaurtinib_02572_R1,Plate:MR015): 46 nM | potency estimated from few doses (SIK2; compound concentrations:100 nM and 1000 nM (sheet 'Lestaurtinib' of Supplementary Table 1),run:Lestaurtinib_02572_R2,Plate:MR015): 51.5 nM | potency estimated from few doses (SIK2; compound concentrations:100 nM and 1000 nM (sheet 'Lestaurtinib' of Supplementary Table 1),run:Lestaurtinib_02572_R3,Plate:MR015): 51.6 nM | potency estimated from few doses (SIK2; compound concentrations:100 nM and 1000 nM (sheet 'Lestaurtinib' of Supplementary Table 1),run:Lestaurtinib_02577_R1,Plate:MR016): 51.5 nM | potency estimated from few doses (SIK2; compound concentrations:100 nM and 1000 nM (sheet 'Lestaurtinib' of Supplementary Table 1),run:Lestaurtinib_02577_R2,Plate:MR016): 44.8 nM | potency estimated from few doses (SIK2; compound concentrations:100 nM and 1000 nM (sheet 'Lestaurtinib' of Supplementary Table 1),run:Lestaurtinib_02577_R3,Plate:MR016): 46.9 nM | potency estimated from few doses (SIK2; compound concentrations:100 nM and 1000 nM (sheet 'Lestaurtinib' of Supplementary Table 1),run:Lestaurtinib_02584_R1,Plate:MR017): 51 nM | potency estimated from few doses (SIK2; compound concentrations:100 nM and 1000 nM (sheet 'Lestaurtinib' of Supplementary Table 1),run:Lestaurtinib_02584_R2,Plate:MR017): 49.6 nM
